Test results published in PubChem BioAssay AID1159580 (chemical genetic matrix, 2015).
Among all 5,500 compounds or so, about 2,000 (36%) were called active. Not shown: some 18% with an inconclusive outcome. Rule as the data show it: active = normalized growth mostly below about 0.91 (no sharp cut-off); inconclusive = no clear call, values can overlap the other calls; inactive = mostly above about 0.92. This is one part of the list.

Experiment: chemical genetic growth profiling, strain panel (AID 1159580);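 also: tested at 20 µM; growth read once vehicle control cultures reached saturation at 30 °C; 1 = growth at the plate median or of vehicle wells; lower values mean less growth of the strain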
Details: growth OD

Measured: normalized growth

C[C@@H]1CC[C@@]2(OC1)O[C@H]1CC3C4CC[C@H]5C[C@@H](O)CC[C@]5(C)C4CC[C@]3(C)[C@H]1[C@@H]2C (stereo not given in full)
inactive: S. cerevisiae deletion strains, locus YJR066W, strain TOR1, active compounds read low 0.945 | S. cerevisiae deletion strains, locus YJR075W, strain HOC1, active compounds read low 0.981 | S. cerevisiae deletion strains, locus YKL009W, strain mrt4, active compounds read low 0.991 | S. cerevisiae deletion strains, locus YKL068W, active compounds read low 0.981 | S. cerevisiae deletion strains, locus YKL085W, strain MDH1 (second series), active compounds read low 0.977 | S. cerevisiae deletion strains, locus YKL085W, strain MDH1, active compounds read low 0.977 | S. cerevisiae deletion strains, locus YKL160W, strain elf1, active compounds read low 0.996 | S. cerevisiae deletion strains, locus YKR001C, strain vps1, active compounds read low 0.987 | S. cerevisiae deletion strains, locus YKR026C, strain gcn3, active compounds read low 0.984 | S. cerevisiae deletion strains, locus YKR091W, strain srl3, active compounds read low 0.986 | S. cerevisiae deletion strains, locus YLL001W, strain dnm1, active compounds read low 1 | S. cerevisiae deletion strains, locus YLL026W, active compounds read low 0.988 | S. cerevisiae deletion strains, locus YLL041C, strain sdh2, active compounds read low 1 | S. cerevisiae deletion strains, locus YLR027C, strain aat2, active compounds read low 0.988 | S. cerevisiae deletion strains, locus YLR039C, strain RIC1, active compounds read low 1.01 | S. cerevisiae deletion strains, locus YLR058C, strain SHM2, active compounds read low 0.991 | S. cerevisiae deletion strains, locus YLR102C, strain apc9, active compounds read low 0.977 | S. cerevisiae deletion strains, locus YLR113W, strain HOG1, active compounds read low 0.999 | S. cerevisiae deletion strains, locus YLR221C, strain rsa3, active compounds read low 1.02 | S. cerevisiae deletion strains, locus YLR258W, strain gsy2, active compounds read low 1 | S. cerevisiae deletion strains, locus YLR262C, strain YPT6 (second series), active compounds read low 1.02 | S. cerevisiae deletion strains, locus YLR268W, strain sec22, active compounds read low 1 | S. cerevisiae deletion strains, locus YLR320W, strain mms22, active compounds read low 0.99 | S. cerevisiae deletion strains, locus YLR342W, strain FKS1, active compounds read low 0.976 | S. cerevisiae deletion strains, locus YLR357W, strain rsc2, active compounds read low 0.973 | S. cerevisiae deletion strains, locus YLR370C, strain arc18, active compounds read low 0.997 | S. cerevisiae deletion strains, locus YLR371W, strain rom2, active compounds read low 0.979 | S. cerevisiae deletion strains, locus YLR384C, strain iki3, active compounds read low 0.993 | S. cerevisiae deletion strains, locus YLR418C, strain cdc73, active compounds read low 0.973 | S. cerevisiae deletion strains, locus YML016C, strain PPZ1, active compounds read low 1 | S. cerevisiae deletion strains, locus YML032C, strain rad52, active compounds read low 0.997 | S. cerevisiae deletion strains, locus YML120C, strain ndi1, active compounds read low 1.01 | S. cerevisiae deletion strains, locus YML124C, strain tub3, active compounds read low 0.983 | S. cerevisiae deletion strains, locus YMR058W, strain fet3, active compounds read low 0.996 | S. cerevisiae deletion strains, locus YMR078C, strain ctf18, active compounds read low 0.969 | S. cerevisiae deletion strains, locus YMR125W, strain sto1, active compounds read low 0.984 | S. cerevisiae deletion strains, locus YMR129W, active compounds read low 0.987 | S. cerevisiae deletion strains, locus YMR205C, strain PFK2, active compounds read low 1 | S. cerevisiae deletion strains, locus YMR223W, strain ubp8, active compounds read low 0.979 | S. cerevisiae deletion strains, locus YMR231W, strain pep5, active compounds read low 0.998 | S. cerevisiae deletion strains, locus YMR263W, strain SAP30, active compounds read low 0.976 | S. cerevisiae deletion strains, locus YMR307W, strain GAS1, active compounds read low 1.23 | S. cerevisiae deletion strains, locus YNL067W, strain RPL9B, active compounds read low 0.974 | S. cerevisiae deletion strains, locus YNL071W, strain lat1, active compounds read low 0.996 | S. cerevisiae deletion strains, locus YNL183C, strain NPR1, active compounds read low 0.975 | S. cerevisiae deletion strains, locus YNL209W, strain ssb2, active compounds read low 0.983 | S. cerevisiae deletion strains, locus YNL233W, strain BNI4, active compounds read low 0.99 | S. cerevisiae deletion strains, locus YNL248C, strain rpa49, active compounds read low 1 | S. cerevisiae deletion strains, locus YNL250W, strain rad50, active compounds read low 0.955 | S. cerevisiae deletion strains, locus YNL271C, strain bni1, active compounds read low 0.983 | S. cerevisiae deletion strains, locus YNL298W, strain CLA4, active compounds read low 0.972 | S. cerevisiae deletion strains, locus YNL307C, strain MCK1, active compounds read low 0.989 | S. cerevisiae deletion strains, locus YNL322C, strain KRE1 (second series), active compounds read low 0.987 | S. cerevisiae deletion strains, locus YNL322C, strain KRE1, active compounds read low 0.987 | S. cerevisiae deletion strains, locus YNR049C, strain mso1, active compounds read low 0.983 | S. cerevisiae deletion strains, locus YNR052C, strain pop2, active compounds read low 0.962 | S. cerevisiae deletion strains, locus YOL006C, strain TOP1, active compounds read low 1.14 | S. cerevisiae deletion strains, locus YOL012C, strain htz1 0.991 | S. cerevisiae deletion strains, locus YOL147C, strain pex11, active compounds read low 0.978 | S. cerevisiae deletion strains, locus YOR001W, strain rrp6, active compounds read low 0.999 | S. cerevisiae deletion strains, locus YOR061W, strain CKA2, active compounds read low 0.996 | S. cerevisiae deletion strains, locus YOR069W, strain VPS5, active compounds read low 0.983 | S. cerevisiae deletion strains, locus YOR070C, strain gyp1, active compounds read low 0.965 | S. cerevisiae deletion strains, locus YOR080W, strain dia2, active compounds read low 0.996 | S. cerevisiae deletion strains, locus YOR083W, strain WHI5, active compounds read low 0.992 | S. cerevisiae deletion strains, locus YOR106W, strain vam3, active compounds read low 0.983 | S. cerevisiae deletion strains, locus YOR136W, strain idh2, active compounds read low 0.992 | S. cerevisiae deletion strains, locus YOR144C, strain elg1, active compounds read low 0.988 | S. cerevisiae deletion strains, locus YOR184W, strain ser1, active compounds read low 1.03 | S. cerevisiae deletion strains, locus YOR231W, strain MKK1, active compounds read low 0.998 | S. cerevisiae deletion strains, locus YOR265W, strain rbl2, active compounds read low 0.995 | S. cerevisiae deletion strains, locus YOR270C, strain vph1, active compounds read low 1.03 | S. cerevisiae deletion strains, locus YOR290C, strain snf2, active compounds read low 1.01 | S. cerevisiae deletion strains, locus YOR316C, strain cot1, active compounds read low 0.962 | S. cerevisiae deletion strains, locus YPL051W, strain arl3, active compounds read low 0.997 | S. cerevisiae deletion strains, locus YPL078C, strain atp4, active compounds read low 1 | S. cerevisiae deletion strains, locus YPL106C, strain sse1, active compounds read low 0.972 | S. cerevisiae deletion strains, locus YPL240C, strain hsp82, active compounds read low 0.977 | S. cerevisiae deletion strains, locus YPL256C, strain CLN2, active compounds read low 0.999 | S. cerevisiae deletion strains, locus YPR119W, strain clb2, active compounds read low 0.979 | S. cerevisiae deletion strains, locus YPR141C, strain kar3, active compounds read low 0.951 | S. cerevisiae deletion strains, locus YPR163C, strain tif3, active compounds read low 0.959 | S. cerevisiae deletion strains, locus YPR167C, strain met16, active compounds read low 0.985 | S. cerevisiae deletion strains, strain wtn01, active compounds read low 1.01 | S. cerevisiae strains, strain wild type, active compounds read low 1.01
